In PubChem BioAssay AID876 (University of Pittsburgh Molecular Library Screening Center, 2007) one finds EC50 data, which are given here for five compounds.

The list shows a part of the results. The source made the active and inactive calls. The rule behind the calls is not given here.

The test can be described thus: H2O2 production by redox-active compounds – biochemical, artefact control for Plk1 PBD inhibitor project, dose response (AID 876). The following applies: redox cycling H2O2 generation, DTT, counter-screen.
For `Oc1ccc2ccc3cccc[n+]3c2c1`, the EC50 was > 50 µM (inactive). Under `CC1(C)CC(=O)C=C(NCc2ccncc2)C1` stands > 50 µM (inactive); under `CCOC(=O)c1cc2n(c1N)-c1ccccc1C2=O`, > 50 µM (inactive). As for `COc1ccc(Nc2oc(-c3ccccc3Cl)nc2C#N)cc1`, the EC50 was > 50 µM (inactive). Under `O=C(NCCc1ccccc1)/C(=C\c1ccc([N+](=O)[O-])cc1)NC(=O)c1ccccc1` stands > 50 µM (inactive).
